# Assay results published in PubChem BioAssay AID652054 (National Center for Advancing Translational Sciences (NCATS), 2013).
# The campaign covered roughly 360,000 compounds. About 9,100 (2.5%) were called active. Another 4% or so got no clear call; they are omitted. The sample holds actives, similar compounds and a random draw of the others, so the mix is not that of the screen. No stated cut-off is given here; in the data, active means max response below about -50%; inconclusive means no clear call, values can overlap the other calls; inactive means above that.
# Molecular target: D(3) dopamine receptor (Homo sapiens) (UniProt P35462)
# Sequence (P35462 whole entry, looked up): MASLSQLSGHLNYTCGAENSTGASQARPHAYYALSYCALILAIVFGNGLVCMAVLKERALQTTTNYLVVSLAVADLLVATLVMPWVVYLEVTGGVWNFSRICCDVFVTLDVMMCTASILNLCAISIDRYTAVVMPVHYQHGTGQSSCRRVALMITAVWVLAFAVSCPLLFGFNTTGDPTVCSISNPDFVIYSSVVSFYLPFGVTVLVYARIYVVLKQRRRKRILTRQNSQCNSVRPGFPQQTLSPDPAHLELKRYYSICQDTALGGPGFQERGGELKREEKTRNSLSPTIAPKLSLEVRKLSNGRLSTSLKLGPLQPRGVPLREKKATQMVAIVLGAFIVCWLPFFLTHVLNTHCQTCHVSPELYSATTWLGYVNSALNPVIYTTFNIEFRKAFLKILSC
# Assay: qHTS of D3 Dopamine Receptor Antagonist: qHTS
# Conditions: D3R cells, DiscoveRx beta-arrestin luminescence, antagonist mode; stronger effect = lower value
# Summary of the method: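 Cells expressing the human receptor were seeded at 1500 cells/well, incubated overnight at 37 degrees C in 5% CO2, then exposed to library compounds with dopamine controls for 90 minutes at 37 degrees C before luminescent detection.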
# On the % scale 0 is the no-effect control and ±100 the full control effect.
row,SMILES,"max response, negative = inhibition"
1,Cc1cc(C)c(OCCN2CC(C)OC(C)C2)c(Br)c1 (configuration not stated),-21.2% (inactive)
2,COc1ccc(NC(=O)NC2CC3CCCC(C2)N3Cc2ccccc2)cc1 (configuration not stated),-65.9% (active)
3,COc1ccc(/C=C2\SC(=S)N(CCC(=O)N3CCOCC3)C2=O)cc1OC,-14.3% (inactive)
4,CC(=O)Nc1cccc(-c2cc(NC=O)c3ncc(-c4ccc(F)c(Cl)c4)n3c2)c1,58.6% (inactive)
5,Clc1cccc(-c2nc3nc4ccccc4nc3n2Cc2ccco2)c1,-72.7% (active)
6,Cc1nc(C(F)(F)F)ccc1C(=O)N1CCC1(C)C(=O)NS(=O)(=O)c1ccccc1 (configuration not stated),25.3% (inactive)
7,Cn1cnnc1Sc1ccc(S(C)(=O)=O)cc1[N+](=O)[O-],-78.8% (active)
8,CCC(CC)C(C(=O)NC1CCCC1)N1CCN(c2cc(C)nc3ccccc23)CC1 (configuration not stated),14.1% (inactive)
9,Cn1c(Cc2cccc3ccccc23)nnc1SCC(=O)N1CCN(c2cccc(Cl)c2)CC1,0% (inactive)
10,CCOC(=O)NCc1ccc2c(c1)OCO2,-52.8% (active)
11,COC(=O)c1cccc(NC(=O)CN2CCC(NC(=O)c3cc(OC)c(OC)c(OC)c3)CC2)c1,24% (inactive)
12,CC(NCc1nc2ccccc2n1C)C12CC3CC(CC(C3)C1)C2 (configuration not stated),-77.6% (active)
13,CCN(CC)C(=O)CC(c1ccc2c(c1)OCO2)c1c(OC)cc(OC)c2c(-c3ccccc3)cc(=O)oc12 (configuration not stated),0.75% (inactive)
14,O=C(Nc1ccc(N2CCOCC2)cc1)c1cccc2c(-c3ccc(F)c(F)c3)coc12,-14.5% (inactive)
15,CC(=O)c1ccc(OCC(=O)N(C)C2CCS(=O)(=O)C2)cc1 (configuration not stated),-0.617% (inactive)
16,CC(=O)OCC(C)n1c(=O)c2ccccc2n1C(C)=O (configuration not stated),0.665% (inactive)
17,CCOc1ccc2[nH]c(=O)c(CN(CCCO)C(C)=O)cc2c1,3.99% (inactive)
18,Cc1cc2oc(C(=O)Nc3c(C)n(C)n(-c4ccccc4)c3=O)c(C)c2cc1Cl,-21.8% (inactive)
19,COCc1cccc(-c2csc(C(O)c3ccc(F)cc3)n2)c1 (configuration not stated),0% (inactive)
20,Cc1cc(=O)oc2cc(NC(=O)C3CC(=O)N(Cc4ccccc4)C3)ccc12 (configuration not stated),-60.6% (active)
21,CC1=C(C(=O)N(C)C)CC(CC(=O)NCCc2ccccn2)C(=O)N1CCC1=CCCCC1 (configuration not stated),-22.1% (inactive)
22,COc1ccc(S(=O)(=O)N/N=C\c2ccc(OC)c(COc3ccc(C)cc3[N+](=O)[O-])c2)cc1,-59.9% (active)
23,Cc1ccc(CN2CCN(c3ccccc3Cl)CC2)o1,-75.6% (active)

row,SMILES,"max response, negative = inhibition"
1,CC(=O)N/C(=C\c1ccc(F)cc1)C(=O)NC(Cc1ccccc1)C(=O)O (configuration not stated),3.22% (inactive)
2,O=C(c1cc2ccccc2o1)N1CCN(Cc2ccccc2)CC1,-77.4% (active)
3,CCOC(=O)[C@]12CCC=C1N(Cc1cccc3ccccc13)C(=O)[C@H](CC(=O)NCc1cccc(C(F)(F)F)c1)C2,7.1% (inactive)
4,O=C(NCc1ccc(F)cc1)c1cc(C2CCCCN2C(=O)c2ccccn2)on1 (configuration not stated),-10.1% (inactive)
5,CC(C)C1C(=O)N(Cc2cn(CCC3OCCO3)nn2)CCS(=O)(=O)N1Cc1ccc(-c2ccccc2C(F)(F)F)cc1 (configuration not stated),-3.14% (inactive)
6,O=C(c1ccco1)N1CCN(CCOc2ccccc2)CC1,-16.8% (inactive)
7,O=C(NN=Cc1ccccc1)c1ccccc1,-25.4% (inactive)
8,NS(=O)(=O)c1ccc(CNC(=O)c2cc(S(=O)(=O)N3CCOCC3)ccc2N2CCCC2)cc1,0% (inactive)
9,COc1ccc(/C=C(/NC(=O)c2ccc(C)cc2)c2nc3ccccc3[nH]2)cc1OC,-65.3% (active)
10,NC(c1csc(NC(=O)Nc2ccccc2Oc2ccccc2)n1)c1ccccc1Cl (configuration not stated),46.2% (inactive)
11,CN(C)/N=C/c1cc(Cl)cc([N+](=O)[O-])c1O,-79.8% (active)
12,COc1cccc(CC2(CO)CCCN(CC3=Cc4cc(OC)ccc4OC3)C2)c1 (configuration not stated),-6.63% (inactive)
13,CSc1nnc(NC(=O)c2nc(S(=O)(=O)Cc3ccc(C)cc3)ncc2Cl)s1,-83.3% (active)
14,COc1ccc(OC)c(C(c2nnnn2C(C)(C)C)N2CCc3ccccc3C2)c1 (configuration not stated),-1.6% (inactive)
15,CC1(C(=O)NS(=O)(=O)Cc2cccc(Cl)c2)CCN1C(=O)Cc1ccccc1 (configuration not stated),-2.25% (inactive)
16,CCC1(c2ccccc2)NC(=O)N(CC(=O)c2ccc3c(c2)OCO3)C1=O (configuration not stated),4.79% (inactive)
17,CCN(CC)CCN(C(=O)c1cc(Cl)sc1Cl)c1nc2cc3c(cc2s1)OCO3,-11.6% (inactive)
18,CC(=O)Nc1ccc(-c2ccnc3c2CC(C(=O)NC(C)C)O3)cc1 (configuration not stated),23.5% (inactive)
19,O=C1NC[C@H](CCCCN2C[C@H](Cc3ccc(O)cc3)N(CCc3ccccc3)C(=O)C2=O)N(CCc2ccccc2)C1=O,4.98% (inactive)
20,Cc1ccnc(SC2CC(=O)N(c3ccccc3)C2=O)n1 (configuration not stated),-15.3% (inactive)
21,Cc1ccc(S(=O)(=O)NC(=O)N2CCCC(C)(C)C2)cc1,2.79% (inactive)
22,C[C@H](CO)N1C[C@H](C)[C@@H](CN(C)C(=O)C2CCCCC2)OCc2cnnn2CCCC1=O,-18.3% (inactive)
23,COc1ccc(C(=O)NC2=NCCS2)c(OC)c1,5.28% (inactive)

row,SMILES,"max response, negative = inhibition"
1,CCc1ccccc1N1C(=O)C2C3CC(=O)C(c4ccccc43)C2C1=O (configuration not stated),-6.94% (inactive)
2,CC(C)c1csc(CN2CCC(CO)(Cc3ccccc3)CC2)n1,-22% (inactive)
3,COc1ccc(C(=O)N2CCC(C(=O)Nc3cccc(C)c3)CC2)cc1OC,9.36% (inactive)
4,COCCNC(=O)c1cc2c(Br)ccc(Br)c2nc1N,-12.2% (inactive)
5,COc1ccc(-c2nc(CS(=O)CC(=O)NCc3cccnc3)c(C)o2)cc1OC (configuration not stated),-53.3% (active)
6,CC1CCc2[nH]c3ccc(C(=O)N(C)CC(=O)Nc4cccc(F)c4)cc3c2C1 (configuration not stated),3.28% (inactive)
7,O=C(Nc1cccc2cccnc12)c1ccc2sc([C@H]3C[C@H](O)[C@@H](CO)O3)nc2c1,119% (inactive)
8,Cc1cc(OCCN2CCCC2)ccc1C(C)C,0% (inactive)
9,O=C(Nc1cccc(Cc2ccccc2)c1)Nc1ccc2nc([C@@H]3O[C@H](CO)[C@@H](O)[C@H](O)[C@H]3O)[nH]c2c1,32.8% (inactive)
10,S=c1c2[nH]cnc2ncn1CCSc1ncnc2nc[nH]c12,-78.7% (active)
11,COCCNCCOCCOc1cccc(OC)c1,6.73% (inactive)
12,O=C(c1cc(C2CCCCN2S(=O)(=O)c2ccccc2)on1)N1CCOCC1 (configuration not stated),44.2% (inactive)
13,COc1ccc(NC(=O)C[C@H]2C(=O)N(CCc3ccccc3)C[C@@H]2C)cc1,1.09% (inactive)
14,O=c1[nH]c(CSc2ncc(-c3ccc(F)cc3)n2Cc2ccco2)nc2ccccc12,11.8% (inactive)
15,COc1ccc(CC2(CO)CCN(Cc3cnn(C)c3)CC2)cc1,4.38% (inactive)
16,O=c1ccc2c(-c3ccccc3S(=O)(=O)O)c3ccc(O)c(O)c3oc-2c1O,-93.3% (active)
17,CCN(CC)CCCNC(=O)c1cc(-c2cccc(Cl)c2)on1,-19.8% (inactive)
18,CCS(=O)(=O)c1ccc(O)c(NC(=O)COc2ccc(Cl)cc2)c1,0.528% (inactive)
19,CCOc1ccc(NS(=O)(=O)c2ccc(C(=O)NC3CCN(Cc4ccccc4)CC3)cc2)cc1,-68.8% (active)
20,CC1=C(C(=O)N2CCOCC2)CC(CC(=O)NCCCN(C)C)C(=O)N1Cc1ccc(C(C)(C)C)cc1 (configuration not stated),35.5% (inactive)
21,COCCNC(=O)C1C(=O)Nc2ccccc2C(=O)N1c1ccc2c(c1)OCCO2 (configuration not stated),5.54% (inactive)
